Source: PubChem BioAssay (Tox21)
Where “and” joins values, the source holds several entries; their conditions need not be identical. Identical values can stand only once. Inconclusive results are not listed. Where a call stands in place of a potency, no number is given. More than one record can exist for a structure, and the calls need not agree. Calls of active or inactive are those of the source. Unless noted, the call rests on the fitted dose curve; in most records, active means well fitted curve in the direction sought with a large enough effect in the repeat runs; inconclusive means weak or mixed curves; inactive means no such curve, though single readings can be large; an effect the other way counts as inactive or inconclusive.

test system: not listed separately; test: qHTS assay to identify small molecule agonists of the estrogen receptor beta (ER-beta) signaling pathway - cell viability counter screen (AID 1259380); details: ER-beta-bla HEK293T viability, CellTiter-Glo luminescence, 16 h; series mostly up to 92.4 µM; activity change, negative = cytotoxicity: at the top concentration; further: nearly all actives have a fitted effect of over 30% in size; further: potency means the concentration at half of the fitted maximal effect
How it was run: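 Cells used were ER-beta-UAS-bla HEK293T in medium with 2% charcoal-stripped FBS. They were treated for 16 hr at 37C. Viability came from CellTiter-Glo luminescence.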

Row | Structure (SMILES) | Potency | activity change, negative = cytotoxicity
1 | C[C@]12CCC(=O)C(O)=C1CC[C@@H]1[C@@H]2CC[C@]2(C)C(=O)CC[C@@H]12 | 24.3 µM (active) | 
2 | O=C(NC(=O)c1c(F)cccc1F)Nc1ccc(Cl)cc1 | inactive | 
3 | c1cc(OCC2CO2)ccc1Cc1ccc(OCC2CO2)cc1 (stereo not given) | 48.6 µM (active) | 
4 | C#CCOS(=O)OC1CCCCC1Oc1ccc(C(C)(C)C)cc1 (stereo not given) | 27.3 µM (active) | 
5 | CCN(CC)C(=O)SCc1ccc(Cl)cc1 | inactive | 
6 | CC(C)Oc1cc(-n2nc(C(C)(C)C)oc2=O)c(Cl)cc1Cl | inactive | 
7 | O=C(Nc1ccc(Br)cc1)c1cc(Br)cc(Br)c1O | 19.3 µM (active) and 29.8 µM (active) | 
8 | CNC(=O)Oc1cccc2c1OC(C)(C)O2 | inactive | 
9 | Nc1cccnc1 | inactive | 
10 | CN(C)c1ccc(C(=O)c2ccc(N(C)C)cc2)cc1 |  | -7.93% (inactive)
11 | N#Cc1cc(Br)c(O)c(Br)c1 | inactive | 
12 | O=[N+]([O-])c1ccc(O)c([N+](=O)[O-])c1 |  | 13.4% (inactive)
13 | CCN(CC)C(=O)/C(Cl)=C(\C)OP(=O)(OC)OC | inactive | 
14 | Oc1cc(Cl)c(Cl)cc1Cl | inactive | 
15 | CCOC(=S)S | 10.3 µM (active) | 
16 | O=S(=O)(Oc1ccc(Cl)cc1)c1ccc(Cl)cc1 | inactive | 
17 | N#CC(Br)Br | inactive | 
18 | Nc1ccncc1 | inactive | 
19 | Oc1c(Cl)c(Cl)c(Cl)c(Cl)c1Cl |  | -6.4% (inactive)
20 | CCOc1cc(Oc2ccc(C(F)(F)F)cc2Cl)ccc1[N+](=O)[O-] |  | 11.1% (inactive)
21 | CCOc1cc(C=O)ccc1O | inactive | 
22 | CC(C)c1ccc(CO)cc1 | inactive | 
23 | CCOCN(C(=O)CCl)c1c(C)cccc1CC | 48.6 µM (active) | 
24 | C=CCc1ccc(OC)cc1 | inactive | 

target: Androgen receptor (Homo sapiens) (UniProt P10275); test: qHTS assay to identify small molecule agonists of the androgen receptor (AR) signaling pathway in the presence of an antagonist (AID 1259381; calls by dose curve; further: nearly all actives have a fitted effect of over 15% in size); details: MDA-kb2 MMTV-luciferase, AR agonist + nilutamide, 16 h; series mostly up to 92.4 µM; activation: at the top concentration
How it was run: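 Using human MDA-kb2 cells with an MMTV promoter–luciferase construct (AR and GR response elements), agonist activity is scored under 3.0uM nilutamide (final) co-treatment; 16hr incubation, 37C, luminescence readout via ONE-Glo.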

Chain of Androgen receptor (Homo sapiens) (P10275 whole entry, looked up): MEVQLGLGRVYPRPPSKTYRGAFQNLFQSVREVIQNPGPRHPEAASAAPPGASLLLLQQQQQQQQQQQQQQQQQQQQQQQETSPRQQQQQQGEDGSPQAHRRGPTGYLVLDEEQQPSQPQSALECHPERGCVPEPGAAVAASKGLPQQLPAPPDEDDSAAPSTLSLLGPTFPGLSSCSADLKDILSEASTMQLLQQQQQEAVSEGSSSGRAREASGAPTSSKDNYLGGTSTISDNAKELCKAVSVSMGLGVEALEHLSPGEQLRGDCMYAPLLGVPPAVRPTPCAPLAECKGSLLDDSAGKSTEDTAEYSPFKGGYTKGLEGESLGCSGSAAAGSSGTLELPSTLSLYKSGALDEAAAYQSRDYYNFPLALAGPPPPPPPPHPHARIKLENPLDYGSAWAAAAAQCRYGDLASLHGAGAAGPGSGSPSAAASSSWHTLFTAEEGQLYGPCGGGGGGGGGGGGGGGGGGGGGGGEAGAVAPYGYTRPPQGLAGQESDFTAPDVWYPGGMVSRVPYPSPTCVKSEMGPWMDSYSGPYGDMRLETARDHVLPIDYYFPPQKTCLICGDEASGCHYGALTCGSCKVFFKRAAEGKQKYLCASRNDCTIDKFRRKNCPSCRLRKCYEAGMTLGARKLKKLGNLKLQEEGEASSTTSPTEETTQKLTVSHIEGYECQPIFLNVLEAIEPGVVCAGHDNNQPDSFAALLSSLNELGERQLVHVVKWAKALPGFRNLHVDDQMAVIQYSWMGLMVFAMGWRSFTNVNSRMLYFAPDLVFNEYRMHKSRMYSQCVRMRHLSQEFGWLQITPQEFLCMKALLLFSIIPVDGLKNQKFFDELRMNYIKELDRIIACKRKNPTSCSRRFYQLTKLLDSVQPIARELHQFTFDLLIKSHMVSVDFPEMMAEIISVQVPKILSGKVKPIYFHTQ

Row | Structure (SMILES) | Potency
25 | CCCCC(CC)COC(=O)c1ccc(C(=O)OCC(CC)CCCC)c(C(=O)OCC(CC)CCCC)c1 (stereo not given) | inactive
26 | c1cc(OCC2CO2)ccc1Cc1ccc(OCC2CO2)cc1 (stereo not given) | inactive
27 | CC(C)Oc1cc(-n2nc(C(C)(C)C)oc2=O)c(Cl)cc1Cl | inactive
28 | N#Cc1cc(Br)c(O)c(Br)c1 | inactive
29 | O=[N+]([O-])c1ccc(O)c([N+](=O)[O-])c1 | inactive
30 | CCN(CC)C(=O)/C(Cl)=C(\C)OP(=O)(OC)OC | inactive
31 | Nc1ccncc1 | inactive

test system: not listed separately; test: qHTS assay to identify small molecule antagonists of the estrogen receptor beta (ER-beta) signaling pathway - cell viability counter screen (AID 1259382); details: ER-beta-UAS-bla HEK293T viability, CellTiter-Glo luminescence, 16 h; series mostly up to 92.4 µM; activity change, negative = cytotoxicity: at the top concentration; further: nearly all actives have a fitted effect of over 55% in size; further: potency means the concentration at half of the fitted maximal effect
How it was run: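 Agonist-stimulated (1nM E2) ER-beta-UAS-bla HEK293T cells are incubated with library compounds for 16 hr at 37C. Cell viability is then assessed in the reporter-assay wells by adding CellTiter-Glo and reading luminescence after 30 min.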

Row | Structure (SMILES) | Potency | activity change, negative = cytotoxicity
32 | CCCCC(CC)COC(=O)c1ccc(C(=O)OCC(CC)CCCC)c(C(=O)OCC(CC)CCCC)c1 (stereo not given) | inactive | 
33 | C[C@]12CCC(=O)C(O)=C1CC[C@@H]1[C@@H]2CC[C@]2(C)C(=O)CC[C@@H]12 |  | -20.5% [at 42.5 µM] (inactive)
34 | Oc1cc(Cl)ccc1Oc1ccc(Cl)cc1Cl | 41.8 µM (active) | 
35 | CCC(C)(c1ccc(O)cc1)c1ccc(O)cc1 | inactive | 
36 | O=C(NC(=O)c1c(F)cccc1F)Nc1ccc(Cl)cc1 | inactive | 
37 | c1cc(OCC2CO2)ccc1Cc1ccc(OCC2CO2)cc1 (stereo not given) | 48.8 µM (active) and inactive | 
38 | C#CCOS(=O)OC1CCCCC1Oc1ccc(C(C)(C)C)cc1 (stereo not given) |  | -20.9% (inactive)
39 | CCN(CC)C(=O)SCc1ccc(Cl)cc1 | inactive | 
40 | CC(C)Oc1cc(-n2nc(C(C)(C)C)oc2=O)c(Cl)cc1Cl | inactive | 
41 | O=C(Nc1ccc(Br)cc1)c1cc(Br)cc(Br)c1O | 24.3 µM (active) | 
42 | CNC(=O)Oc1cccc2c1OC(C)(C)O2 | inactive | 
43 | CC(C)=CC1C(C(=O)OCc2coc(Cc3ccccc3)c2)C1(C)C (stereo not given) |  | -4.38% (inactive)
44 | NNC(N)=S | 12.7 µM (active) | 
45 | Nc1cccnc1 | inactive | 
46 | CN(C)c1ccc(C(=O)c2ccc(N(C)C)cc2)cc1 | inactive | 
47 | N#Cc1cc(Br)c(O)c(Br)c1 | inactive | 
48 | O=[N+]([O-])c1ccc(O)c([N+](=O)[O-])c1 | inactive | 
49 | CCN(CC)C(=O)/C(Cl)=C(\C)OP(=O)(OC)OC | inactive | 

Row | Structure (SMILES) | Potency | activity change, negative = cytotoxicity
50 | Oc1cc(Cl)c(Cl)cc1Cl | inactive | 
51 | COP(=S)(OC)Oc1ccc([N+](=O)[O-])cc1 | inactive | 
52 | O=S(=O)(Oc1ccc(Cl)cc1)c1ccc(Cl)cc1 | inactive | 
53 | N#CC(Br)Br | inactive | 
54 | CCOP(=S)(OCC)O/N=C(\C#N)c1ccccc1 | inactive | 
55 | CCC(C)(C)c1ccc(O)cc1 | inactive | 
56 | Nn1cnnc1 | inactive | 
57 | NC(=S)Nc1ccccc1 | 27.8 µM (active) and inactive | 
58 | Nc1ccncc1 | inactive | 
59 | CC(O)CCO (stereo not given) |  | 4.81% (inactive)
60 | Oc1c(Cl)c(Cl)c(Cl)c(Cl)c1Cl | inactive | 
61 | CCOc1cc(Oc2ccc(C(F)(F)F)cc2Cl)ccc1[N+](=O)[O-] | inactive | 
62 | CCOc1cc(C=O)ccc1O | inactive | 
63 | CC(C)c1ccc(CO)cc1 | inactive | 
64 | CCOC(=O)C(C)OC(=O)c1cc(Oc2ccc(C(F)(F)F)cc2Cl)ccc1[N+](=O)[O-] (stereo not given) | inactive | 
65 | Clc1nc(Cl)nc(Cl)n1 | inactive | 
66 | O=C1C=CC(=O)C=C1 | inactive | 
67 | C=CCc1ccc(OC)cc1 | inactive | 

target: Estrogen receptor (Homo sapiens) (UniProt P03372); test: qHTS assay to identify small molecule agonists of the estrogen receptor alpha (ER-alpha) signaling pathway in the presence of an antagonist (AID 1259383; calls by dose curve; further: nearly all actives have a fitted effect of over 15% in size; further: potency means the concentration at half of the fitted maximal effect; on activation: top concentration of the series differs between compounds); details: VM7Luc4E2 cells, ERE-luciferase, +ICI-182,780, 22 h; series mostly up to 92.4 µM; activation: at the top concentration
How it was run: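 Using VM7Luc4E2 cells seeded 24hr before treatment, antagonist ICI-182,780 (10.0nM final) was added, followed by compounds at 15 concentrations. Plates incubated 22hr; ONE-Glo luminescence quantified reporter activity.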

Chain of Estrogen receptor (Homo sapiens) (P03372 whole entry, looked up): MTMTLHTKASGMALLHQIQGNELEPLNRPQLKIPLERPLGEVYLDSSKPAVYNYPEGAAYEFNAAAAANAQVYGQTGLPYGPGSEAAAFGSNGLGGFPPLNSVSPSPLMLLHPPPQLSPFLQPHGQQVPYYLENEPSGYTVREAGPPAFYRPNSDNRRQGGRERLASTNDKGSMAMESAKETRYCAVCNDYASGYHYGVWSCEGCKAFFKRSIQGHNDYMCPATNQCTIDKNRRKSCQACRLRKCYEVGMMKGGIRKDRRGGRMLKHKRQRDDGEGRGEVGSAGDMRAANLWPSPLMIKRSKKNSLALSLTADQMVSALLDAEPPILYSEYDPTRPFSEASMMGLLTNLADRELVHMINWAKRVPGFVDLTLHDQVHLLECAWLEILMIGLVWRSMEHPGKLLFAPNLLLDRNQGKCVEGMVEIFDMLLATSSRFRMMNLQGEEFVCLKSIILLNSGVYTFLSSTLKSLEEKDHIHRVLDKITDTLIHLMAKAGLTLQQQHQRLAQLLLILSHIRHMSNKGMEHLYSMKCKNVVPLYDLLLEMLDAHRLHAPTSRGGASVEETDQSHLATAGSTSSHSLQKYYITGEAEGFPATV

Row | Structure (SMILES) | Potency
68 | C[C@]12CCC(=O)C(O)=C1CC[C@@H]1[C@@H]2CC[C@]2(C)C(=O)CC[C@@H]12 | inactive
69 | CCC(C)(c1ccc(O)cc1)c1ccc(O)cc1 | 9.68 µM (active) and 8.63 µM (active)
70 | O=C(NC(=O)c1c(F)cccc1F)Nc1ccc(Cl)cc1 | inactive
71 | c1cc(OCC2CO2)ccc1Cc1ccc(OCC2CO2)cc1 (stereo not given) | inactive
72 | C#CCOS(=O)OC1CCCCC1Oc1ccc(C(C)(C)C)cc1 (stereo not given) | inactive
73 | CCN(CC)C(=O)SCc1ccc(Cl)cc1 | inactive
74 | CC(C)Oc1cc(-n2nc(C(C)(C)C)oc2=O)c(Cl)cc1Cl | inactive
75 | O=C(Nc1ccc(Br)cc1)c1cc(Br)cc(Br)c1O | 2.42 µM (active) and inactive
76 | CNC(=O)Oc1cccc2c1OC(C)(C)O2 | inactive
77 | CC(C)=CC1C(C(=O)OCc2coc(Cc3ccccc3)c2)C1(C)C (stereo not given) | inactive
78 | NNC(N)=S | inactive
79 | Nc1cccnc1 | inactive
80 | N#Cc1cc(Br)c(O)c(Br)c1 | inactive
81 | O=[N+]([O-])c1ccc(O)c([N+](=O)[O-])c1 | inactive
82 | CCN(CC)C(=O)/C(Cl)=C(\C)OP(=O)(OC)OC | inactive
83 | COP(=S)(OC)Oc1ccc([N+](=O)[O-])cc1 | inactive
84 | O=S(=O)(Oc1ccc(Cl)cc1)c1ccc(Cl)cc1 | inactive
85 | N#CC(Br)Br | inactive
86 | CCC(C)(C)c1ccc(O)cc1 | inactive
87 | Nn1cnnc1 | inactive
88 | NC(=S)Nc1ccccc1 | inactive
89 | Nc1ccncc1 | inactive
90 | Oc1c(Cl)c(Cl)c(Cl)c(Cl)c1Cl | inactive
91 | CCOc1cc(Oc2ccc(C(F)(F)F)cc2Cl)ccc1[N+](=O)[O-] | inactive
92 | CC(C)c1ccc(CO)cc1 | inactive
93 | CCOC(=O)C(C)OC(=O)c1cc(Oc2ccc(C(F)(F)F)cc2Cl)ccc1[N+](=O)[O-] (stereo not given) | inactive
94 | Clc1nc(Cl)nc(Cl)n1 | inactive
95 | CCOCN(C(=O)CCl)c1c(C)cccc1CC | inactive
